# Assay outcomes deposited in PubChem by National Center for Advancing Translational Sciences (NCATS).
# TDP1 cell noCPT = qHTS for Inhibitors of human tyrosyl-DNA phosphodiesterase 1 (TDP1): qHTS in cells in absence of CPT; Potency, µM (highest dose often 46.2 µM), for the others: at the highest dose activity change, negative = growth inhibition, usual class: inhibitors; DT40 Tdp1-/- hTDP1 cells, no CPT, ATP luminescence, 48 h; actives 15% (n = 420,000); also: % is scaled to controls: 0 for no effect and ±100 for the full control effect; nearly all actives have a fitted effect of over 55% in size
#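 Chicken DT40 Tdp1-/- cells complemented with human TDP1, screened without camptothecin (DMSO vehicle only), 400 cells/well. Compounds pin-transferred, cells incubated at 37 °C for at least 48 hr. Growth read as ATP-dependent luminescence (CellTiter-Glo, 30 min at RT).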
# HT1080NT lethal = qHTS for induction of synthetic lethality in tumor cells producing 2HG: qHTS for the HT-1080-NT fibrosarcoma cell line; HT-1080-NT fibrosarcoma viability, CellTiter-Glo ATP luminescence, 48 h; Potency, µM (titrated, usually from 46.1 µM), for inactives: at the top dose activity, negative = less viability, most hits filed as cytotoxic; actives 1.6% (n = 360,000); AID 686970, 2013;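 also: NT is the 2HG producing partner of a matched IDH1 knockdown line; 0% = DMSO-treated cells and -100% = media-only wells without cells; nearly all actives have a fitted effect of over 55% in size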
#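 HT-1080-NT fibrosarcoma cells (2HG-overproducing), 750 cells/well in RPMI with 5% FBS, dosed after 2 h and incubated 48 h at 37C. CellTiter-Glo luminescence normalized to DMSO and no-cell wells; concentration-response curves fitted and classed.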
# HT1080 IDH1KD tx = qHTS for induction of synthetic lethality in tumor cells producing 2HG: qHTS for the HT-1080-IDH1KD cell line; HT-1080 IDH1 knockdown viability, ATP luminescence, 48 h; Potency, µM (doses to about 46.1 µM), for inactives: top-dose activity, negative = toxicity, usual class: cytotoxic; actives 2% (n = 360,000);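 also: 0% = DMSO wells and -100% = cell-free medium wells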
#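 % activity derives from luminescence (CellTiter-Glo), normalised to DMSO and no-cell wells. HT-1080-IDH1KD cells, 750/well, had 48 h compound exposure at 37 °C.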
# HepG2 tox = qHTS for Inhibitors of TGF-b: Cytotox Counterscreen | HepG2 CAGA-GFP viability, ATP luminescence, 18 h | actives 0.76% (n = 410,000) | Potency, µM (doses to about 46.1 µM), for the others: at the top dose activity change, negative = cytotoxicity, usual class: cytotoxic
#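 CellTiter-Glo luminescence gave cytotoxicity after 18 hours at 37 degrees C. The cells were HepG2 CAGA-GFP in 1% FBS DMEM, stimulated with 500 pg/mL TGF-beta after compound addition. %Activity was normalised to no-cell wells (complete cell-killing) and DMSO (no toxicity), and curves were fitted and classified.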
# TGFb inhibitor = qHTS for Inhibitors of TGF-b; HepG2 CAGA-GFP TGF-b/SMAD3 reporter, GFP fluorescence, 18 h; TGF-beta stimulated, 500 pg/mL final; Potency, µM (top dose mostly 46.1 µM), for the others: at the top dose activity, negative = inhibition, hits mostly inhibitors; actives 1.2% (n = 410,000); also: % is scaled to controls: 0 for no effect and ±100 for the full control effect; nearly all actives have a fitted effect of over 65% in size
#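 Cell-based qHTS in HEPG2 carrying a CAGA-GFP Smad reporter; compounds added before 500 pg/mL final TGF-beta, 18 h incubation at 37 degrees C, GFP fluorescence quantified per cell by imaging cytometry.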
# DT40 TDP1 CPT = qHTS for Inhibitors of human tyrosyl-DNA phosphodiesterase 1 (TDP1): qHTS in cells in presence of CPT. actives 12% (n = 420,000). Potency, µM (highest dose often 46.2 µM), inactives show top-dose activity change, negative = growth inhibition, most hits filed as inhibitors. chicken DT40 Tdp1-/-;hTDP1 cells + 20 nM CPT, ATP luminescence, 48 h; also: % is scaled to controls: 0 for no effect and ±100 for the full control effect; nearly all actives have a fitted effect of over 55% in size
#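 Chicken DT40 Tdp1-/- cells complemented with human TDP1, 400 cells/well, exposed to compounds plus 20 nM camptothecin for at least 48 h at 37 C; viability read as ATP content by CellTiter-Glo luminescence.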
# * = called active by the depositor; ? = inconclusive; . = not tested or not shown. The list is not random: actives were taken first. Their share in the collection is about 17%. Calls follow the shape of the dose curve; as a rule, active = well fitted curve in the direction sought with a large enough effect; inconclusive = small, poorly fitted or top-dose-only effect, or another doubt; inactive = no such curve, though single readings can be large; an effect the other way counts as inactive or inconclusive. Potency is read from the fitted curve at half-maximal effect.
SMILES,TDP1 cell noCPT,HT1080NT lethal,HT1080 IDH1KD tx,HepG2 tox,TGFb inhibitor,DT40 TDP1 CPT
Cc1c(Cl)cccc1-n1ncc(C(=O)Nc2ccc(F)cc2F)c1C1CCN(C(=O)OC(C)(C)C)CC1,15µM*,.,.,-8%,?,?
COC(=O)c1ccc(CNC(=O)Cn2nnnc2CN(C)C(C)C)cc1,-16%,6%,10%,-5%,2%,-15%
O=C(Cn1sc2ccccc2c1=O)NC12CC3CC(CC(C3)C1)C2,1.8µM*,-9%,?,5.6µM*,?,1.5µM*
Cn1c(=O)c2c(nc(OCc3cccnc3)n2Cc2c(F)cccc2Cl)n(C)c1=O,?,-1%,7%,7%,-9%,?
COC(=O)c1sc(NC(=O)CCCn2nc([N+](=O)[O-])cc2C)c(C(=O)OC)c1C,?,-3%,-1%,3%,-2%,?
Cc1nc2c(C(=O)N3CCN(c4ccccn4)CC3)cnn2c(C)c1Cc1cccc(Cl)c1,23µM*,?,?,-22%,-14%,?
CC1NC(=O)c2cccnc2-n2c1nc1ccccc1c2=O (configuration not stated),-7%,6%,-5%,2%,-4%,0%
O=C(CS(=O)(=O)c1ccccc1)Nc1ccc(Cl)cn1,-2%,27%,9%,3%,-2%,7%
O=C1c2ccccc2[C@@H]2C[C@@H](O)[C@H](Nc3cccc4ccccc34)CCN12,16µM*,-3%,-6%,-18%,?,?
CC1(NC(=O)Cc2c(F)cccc2Cl)CCS(=O)(=O)C1 (configuration not stated),1%,17%,5%,0%,-2%,6%
COc1ccc(N2CCN(c3ccc(Cl)nn3)CC2)cc1,?,11%,12%,-14%,-26%,?
COC(=O)C1=C(C(=O)OC)[C@@H]2N(C)c3ccccc3[C@@]23C[C@@H](C(=O)OC)N(C(=O)CC(C)C)C3=N1,?,1%,6%,-5%,-1%,?
Cc1cccc(-c2noc(CN(C(=O)/C=C/c3ccccc3Cl)C(C)C)n2)c1,?,-3%,?,-9%,0%,18µM*
CCOC(=O)[C@H]1[C@H]2COc3ccc(C)cc3[C@@H]2N2C(=O)c3ccc(C)cc3NC(=O)[C@@]12C,?,-3%,-4%,5%,-4%,23µM*
Cc1cccc(Cn2c(O)c(N=NC(=S)Nc3ccccc3F)c3ccccc32)c1,7.3µM*,-1%,0%,-2%,-2%,7.3µM*
CC(Sc1nnc(-c2cccnc2)n1N)C(=O)Nc1ccc2c(c1)OCCO2 (configuration not stated),5%,-2%,-3%,2%,0%,-8%
CC1=NN(c2ccccc2)C(=O)C1N=Nc1ccccc1 (configuration not stated),-21%,22%,3%,-14%,0%,7%
NC1=NC[C@H](c2ccccc2)N1CC1CCCCC1,16µM*,-19%,5%,-6%,-15%,13µM*
NC(Cc1ccc(C(F)(F)F)cc1)c1csc(Nc2ccc(S(N)(=O)=O)cc2)n1 (configuration not stated),21µM*,21µM*,?,-74%,?,13µM*
Cc1cc(C)c(CN2CCC(n3nccc3NC(=O)C3CCCC3)CC2)cc1C,-27%,-10%,-3%,-3%,?,?
Cc1ccc(CNC(=O)c2ccc3c(c2)S(=O)(=O)c2ccccc2C3=O)o1,16µM*,0%,0%,-1%,-6%,?
